# Reference: article PMC7862700, “An all-to-all approach to the identification of sequence-specific readers for epigenetic DNA modifications on cytosine”
# Assays:
# Assay in all cases: DAPPL (digital affinity profiling via proximity ligation, sequencing); 10 mM Tris-HCl pH 7.5, 50 mM NaCl, 1 mM DTT, 4% glycerol, room temperature, 30 min; GST-TFs on glutathione beads, 16-mer random dsDNA library, 0.1% formaldehyde crosslink after washing; high values mean tight binding
# FEV = biological target: T1, FEV (Homo sapiens, UniProt Q99581 1-238); details: protein: recombinant; tags: N-terminal GST; dsDNA, one strand shown
# T1 sequence: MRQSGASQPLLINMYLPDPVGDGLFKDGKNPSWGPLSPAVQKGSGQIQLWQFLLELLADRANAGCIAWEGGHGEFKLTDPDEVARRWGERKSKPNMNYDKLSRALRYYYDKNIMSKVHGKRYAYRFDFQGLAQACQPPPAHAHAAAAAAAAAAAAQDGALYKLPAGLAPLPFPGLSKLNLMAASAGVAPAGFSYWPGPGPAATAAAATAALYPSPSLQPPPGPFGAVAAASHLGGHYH
# How it was run: (§1)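 GST fusions of human transcription factors were expressed in yeast and captured with glutathione beads. Once given DNA barcodes and pooled alongside a tag-only sample, they were incubated for 30 min at room temperature with 200 nmole of a random double-stranded 16-mer DNA library in Tris/NaCl/DTT/glycerol buffer, then washed, crosslinked (0.1% formaldehyde), proximity-ligated, PCR-amplified and sequenced on an Illumina NextSeq500. The binding signal of each hexamer is its read frequency for a factor divided by its frequency for the tag-only sample.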
# ETV5 = ETV5 (Homo sapiens, UniProt P41161 1-510); details: protein: recombinant; tags: N-terminal GST; dsDNA, one strand shown
# How it was run: as §1
# HSF1 = HSF1 (Homo sapiens, UniProt Q00613 1-529); details: protein: recombinant; tags: N-terminal GST; chain copies: 3; dsDNA, one strand shown
# How it was run: as §1
# SPIC = biological target: T2, SPIC (Homo sapiens, UniProt Q8N5J4 1-248); details: protein: recombinant; tags: N-terminal GST; dsDNA, one strand shown
# T2 sequence: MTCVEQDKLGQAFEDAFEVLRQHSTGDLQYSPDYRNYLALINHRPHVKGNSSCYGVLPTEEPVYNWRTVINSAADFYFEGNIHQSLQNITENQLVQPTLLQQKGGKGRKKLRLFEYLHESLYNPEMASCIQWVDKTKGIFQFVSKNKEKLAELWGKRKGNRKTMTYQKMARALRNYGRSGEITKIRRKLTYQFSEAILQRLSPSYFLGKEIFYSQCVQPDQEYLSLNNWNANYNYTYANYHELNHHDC
# How it was run: as §1
# ELF4 = ELF4 (Homo sapiens, UniProt Q99607 1-663); details: protein: recombinant; tags: N-terminal GST; dsDNA, one strand shown
# How it was run: as §1
# ELK4 = biological target: T3, ELK4 (Homo sapiens, UniProt P28324-2 1-405); details: protein: recombinant; tags: N-terminal GST; dsDNA, one strand shown
# T3 sequence: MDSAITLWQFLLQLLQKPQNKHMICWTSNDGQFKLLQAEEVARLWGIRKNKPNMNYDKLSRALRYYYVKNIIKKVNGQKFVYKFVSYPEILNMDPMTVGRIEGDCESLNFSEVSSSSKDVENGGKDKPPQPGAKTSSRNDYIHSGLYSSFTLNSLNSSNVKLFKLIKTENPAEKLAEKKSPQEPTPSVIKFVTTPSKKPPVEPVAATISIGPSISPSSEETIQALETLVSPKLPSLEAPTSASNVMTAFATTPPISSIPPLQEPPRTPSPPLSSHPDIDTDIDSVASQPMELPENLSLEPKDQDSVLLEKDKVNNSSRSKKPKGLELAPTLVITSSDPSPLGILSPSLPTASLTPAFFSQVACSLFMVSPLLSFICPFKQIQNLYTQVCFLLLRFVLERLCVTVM
# How it was run: as §1
# ETV2 = biological target: T4, ETV2 (Homo sapiens, UniProt O00321 1-342); details: protein: recombinant; tags: N-terminal GST; dsDNA, one strand shown
# T4 sequence: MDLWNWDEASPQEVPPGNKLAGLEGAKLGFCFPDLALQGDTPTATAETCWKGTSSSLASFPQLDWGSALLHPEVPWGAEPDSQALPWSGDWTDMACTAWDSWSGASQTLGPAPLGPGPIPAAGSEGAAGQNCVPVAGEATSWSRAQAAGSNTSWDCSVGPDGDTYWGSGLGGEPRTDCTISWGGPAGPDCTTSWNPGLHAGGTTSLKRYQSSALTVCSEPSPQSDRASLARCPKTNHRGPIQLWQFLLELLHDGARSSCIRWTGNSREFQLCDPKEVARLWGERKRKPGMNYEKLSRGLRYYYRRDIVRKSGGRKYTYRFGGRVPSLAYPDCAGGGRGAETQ
# How it was run: as §1
# ELF3 = biological target: T5, ELF3 (Homo sapiens, UniProt P78545 1-371); details: protein: recombinant; tags: N-terminal GST; dsDNA, one strand shown
# T5 sequence: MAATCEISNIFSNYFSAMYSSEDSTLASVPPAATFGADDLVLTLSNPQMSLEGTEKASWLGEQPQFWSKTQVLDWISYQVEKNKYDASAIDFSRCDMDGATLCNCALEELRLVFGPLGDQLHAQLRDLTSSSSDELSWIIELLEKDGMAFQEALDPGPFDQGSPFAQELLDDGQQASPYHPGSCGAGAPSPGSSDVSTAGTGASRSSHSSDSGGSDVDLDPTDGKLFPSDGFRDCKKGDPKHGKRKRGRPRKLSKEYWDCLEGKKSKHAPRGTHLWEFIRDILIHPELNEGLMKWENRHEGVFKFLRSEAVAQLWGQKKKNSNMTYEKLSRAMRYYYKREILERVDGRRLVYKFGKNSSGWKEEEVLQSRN
# How it was run: as §1
# CRX = CRX (Homo sapiens, UniProt O43186 1-299); details: protein: recombinant; tags: N-terminal GST; dsDNA, one strand shown
# How it was run: as §1
# ETV1 = ETV1 (Homo sapiens, UniProt P50549 1-477); details: protein: recombinant; tags: N-terminal GST; dsDNA, one strand shown
# How it was run: as §1
# Sequence of ETV5 (P41161 whole entry): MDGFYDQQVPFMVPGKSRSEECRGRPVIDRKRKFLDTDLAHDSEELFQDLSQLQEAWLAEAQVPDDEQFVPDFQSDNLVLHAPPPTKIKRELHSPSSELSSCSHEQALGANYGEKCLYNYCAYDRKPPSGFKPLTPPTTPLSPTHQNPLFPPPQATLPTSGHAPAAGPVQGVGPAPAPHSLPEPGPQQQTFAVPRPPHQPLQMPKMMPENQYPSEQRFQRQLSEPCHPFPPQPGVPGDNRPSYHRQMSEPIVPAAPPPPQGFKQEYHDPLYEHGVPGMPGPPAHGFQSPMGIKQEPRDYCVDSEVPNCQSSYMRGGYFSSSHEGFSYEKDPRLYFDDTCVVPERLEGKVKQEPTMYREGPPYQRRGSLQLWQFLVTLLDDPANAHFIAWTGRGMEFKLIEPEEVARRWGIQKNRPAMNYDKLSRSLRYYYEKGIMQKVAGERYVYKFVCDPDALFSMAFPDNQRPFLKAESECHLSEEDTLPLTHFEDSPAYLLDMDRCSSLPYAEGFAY
# Sequence of ETV1 (P50549 whole entry): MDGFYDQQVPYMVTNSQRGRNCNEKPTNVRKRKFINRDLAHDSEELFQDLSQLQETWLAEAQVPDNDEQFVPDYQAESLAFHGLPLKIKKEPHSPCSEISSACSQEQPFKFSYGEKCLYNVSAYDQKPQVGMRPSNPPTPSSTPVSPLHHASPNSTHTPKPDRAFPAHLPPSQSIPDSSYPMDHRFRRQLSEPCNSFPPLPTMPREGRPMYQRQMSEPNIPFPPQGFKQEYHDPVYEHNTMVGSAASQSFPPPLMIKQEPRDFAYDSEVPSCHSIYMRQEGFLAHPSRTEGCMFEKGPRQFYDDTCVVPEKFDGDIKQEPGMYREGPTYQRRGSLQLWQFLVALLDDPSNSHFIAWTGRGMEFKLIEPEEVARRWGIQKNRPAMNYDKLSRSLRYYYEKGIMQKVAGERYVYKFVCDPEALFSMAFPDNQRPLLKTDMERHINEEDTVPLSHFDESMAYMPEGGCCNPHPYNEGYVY
# Sequence of CRX (O43186 whole entry): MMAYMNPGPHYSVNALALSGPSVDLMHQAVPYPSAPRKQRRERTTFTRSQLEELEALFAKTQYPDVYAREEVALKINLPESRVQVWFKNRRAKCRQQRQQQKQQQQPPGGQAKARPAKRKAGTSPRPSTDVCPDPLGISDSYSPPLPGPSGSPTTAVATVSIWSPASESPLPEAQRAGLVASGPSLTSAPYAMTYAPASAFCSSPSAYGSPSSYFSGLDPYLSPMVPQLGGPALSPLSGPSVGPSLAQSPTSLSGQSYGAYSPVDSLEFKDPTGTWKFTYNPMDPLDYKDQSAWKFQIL
# Sequence of HSF1 (Q00613 whole entry): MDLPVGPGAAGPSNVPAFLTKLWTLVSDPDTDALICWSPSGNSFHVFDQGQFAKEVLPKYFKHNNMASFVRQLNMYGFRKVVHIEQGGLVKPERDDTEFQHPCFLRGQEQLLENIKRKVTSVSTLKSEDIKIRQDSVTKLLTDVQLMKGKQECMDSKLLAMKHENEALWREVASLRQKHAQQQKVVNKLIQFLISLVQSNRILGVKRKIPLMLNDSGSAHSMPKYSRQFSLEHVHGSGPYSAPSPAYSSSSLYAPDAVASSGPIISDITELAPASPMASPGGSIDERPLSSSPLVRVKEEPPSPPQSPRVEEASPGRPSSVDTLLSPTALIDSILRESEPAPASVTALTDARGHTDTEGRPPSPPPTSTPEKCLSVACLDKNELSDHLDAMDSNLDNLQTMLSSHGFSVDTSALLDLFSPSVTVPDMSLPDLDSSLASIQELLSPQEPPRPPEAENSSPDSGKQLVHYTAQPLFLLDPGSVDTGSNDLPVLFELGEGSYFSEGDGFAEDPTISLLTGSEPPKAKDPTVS
# Sequence of ELF4 (Q99607 whole entry): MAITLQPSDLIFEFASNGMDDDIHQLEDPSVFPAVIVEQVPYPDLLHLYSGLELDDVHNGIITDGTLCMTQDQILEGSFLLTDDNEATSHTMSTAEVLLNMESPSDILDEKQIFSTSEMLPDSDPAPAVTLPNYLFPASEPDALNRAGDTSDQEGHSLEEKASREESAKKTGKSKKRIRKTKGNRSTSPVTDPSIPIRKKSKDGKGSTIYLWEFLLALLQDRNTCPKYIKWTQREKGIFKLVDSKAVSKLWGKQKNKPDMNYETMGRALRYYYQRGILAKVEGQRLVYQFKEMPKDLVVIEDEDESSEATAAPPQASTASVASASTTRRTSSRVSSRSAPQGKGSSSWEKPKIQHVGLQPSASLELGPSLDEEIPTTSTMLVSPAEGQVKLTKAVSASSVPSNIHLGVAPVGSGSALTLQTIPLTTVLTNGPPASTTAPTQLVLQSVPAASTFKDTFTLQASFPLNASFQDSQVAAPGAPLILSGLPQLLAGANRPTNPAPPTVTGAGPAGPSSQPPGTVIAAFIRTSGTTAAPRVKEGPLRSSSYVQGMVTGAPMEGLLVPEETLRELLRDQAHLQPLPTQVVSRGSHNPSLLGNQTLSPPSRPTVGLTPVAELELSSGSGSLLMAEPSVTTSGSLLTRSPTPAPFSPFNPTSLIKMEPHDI
Sequence,binding signal (FEV),binding signal (ETV5),binding signal (HSF1),binding signal (SPIC),binding signal (ELF4),binding signal (ELK4),binding signal (ETV2),binding signal (ELF3),binding signal (CRX),binding signal (ETV1)
ATTCGT,"1.12 fold enrichment (6-mer frequency, TF over GST control)","1.19 fold enrichment (6-mer frequency, TF over GST control)","1.27 fold enrichment (6-mer frequency, TF over GST control)","1.25 fold enrichment (6-mer frequency, TF over GST control)","1.24 fold enrichment (6-mer frequency, TF over GST control)","1.11 fold enrichment (6-mer frequency, TF over GST control)","1.16 fold enrichment (6-mer frequency, TF over GST control)","1.37 fold enrichment (6-mer frequency, TF over GST control)","1.28 fold enrichment (6-mer frequency, TF over GST control)","1.14 fold enrichment (6-mer frequency, TF over GST control)"
TTGCTT,"1.16 fold enrichment (6-mer frequency, TF over GST control)","1.24 fold enrichment (6-mer frequency, TF over GST control)","1.1 fold enrichment (6-mer frequency, TF over GST control)","1.38 fold enrichment (6-mer frequency, TF over GST control)","1.24 fold enrichment (6-mer frequency, TF over GST control)","1.24 fold enrichment (6-mer frequency, TF over GST control)","1.16 fold enrichment (6-mer frequency, TF over GST control)","1.31 fold enrichment (6-mer frequency, TF over GST control)","1.24 fold enrichment (6-mer frequency, TF over GST control)","1.25 fold enrichment (6-mer frequency, TF over GST control)"
TGGTTT,"1.54 fold enrichment (6-mer frequency, TF over GST control)","1.71 fold enrichment (6-mer frequency, TF over GST control)","1.4 fold enrichment (6-mer frequency, TF over GST control)","1.67 fold enrichment (6-mer frequency, TF over GST control)","1.54 fold enrichment (6-mer frequency, TF over GST control)","1.52 fold enrichment (6-mer frequency, TF over GST control)","1.34 fold enrichment (6-mer frequency, TF over GST control)","1.5 fold enrichment (6-mer frequency, TF over GST control)","1.5 fold enrichment (6-mer frequency, TF over GST control)","1.69 fold enrichment (6-mer frequency, TF over GST control)"
CCGCTT,"2.01 fold enrichment (6-mer frequency, TF over GST control)","2.03 fold enrichment (6-mer frequency, TF over GST control)","1.49 fold enrichment (6-mer frequency, TF over GST control)","1.83 fold enrichment (6-mer frequency, TF over GST control)","1.87 fold enrichment (6-mer frequency, TF over GST control)","1.8 fold enrichment (6-mer frequency, TF over GST control)","1.6 fold enrichment (6-mer frequency, TF over GST control)","2.08 fold enrichment (6-mer frequency, TF over GST control)","1.82 fold enrichment (6-mer frequency, TF over GST control)","2.11 fold enrichment (6-mer frequency, TF over GST control)"
TCTACC,"1.52 fold enrichment (6-mer frequency, TF over GST control)","1.52 fold enrichment (6-mer frequency, TF over GST control)","1.67 fold enrichment (6-mer frequency, TF over GST control)","1.53 fold enrichment (6-mer frequency, TF over GST control)","1.56 fold enrichment (6-mer frequency, TF over GST control)","1.48 fold enrichment (6-mer frequency, TF over GST control)","1.39 fold enrichment (6-mer frequency, TF over GST control)","1.53 fold enrichment (6-mer frequency, TF over GST control)","1.44 fold enrichment (6-mer frequency, TF over GST control)","1.57 fold enrichment (6-mer frequency, TF over GST control)"
TGGCTT,"1.34 fold enrichment (6-mer frequency, TF over GST control)","1.19 fold enrichment (6-mer frequency, TF over GST control)","1.38 fold enrichment (6-mer frequency, TF over GST control)","1.34 fold enrichment (6-mer frequency, TF over GST control)","1.28 fold enrichment (6-mer frequency, TF over GST control)","1.23 fold enrichment (6-mer frequency, TF over GST control)","1.3 fold enrichment (6-mer frequency, TF over GST control)","1.32 fold enrichment (6-mer frequency, TF over GST control)","1.75 fold enrichment (6-mer frequency, TF over GST control)","1.1 fold enrichment (6-mer frequency, TF over GST control)"
GCTCTC,"1.47 fold enrichment (6-mer frequency, TF over GST control)","1.28 fold enrichment (6-mer frequency, TF over GST control)","1.42 fold enrichment (6-mer frequency, TF over GST control)","1.33 fold enrichment (6-mer frequency, TF over GST control)","1.45 fold enrichment (6-mer frequency, TF over GST control)","1.56 fold enrichment (6-mer frequency, TF over GST control)","1.61 fold enrichment (6-mer frequency, TF over GST control)","1.35 fold enrichment (6-mer frequency, TF over GST control)","1.24 fold enrichment (6-mer frequency, TF over GST control)","1.57 fold enrichment (6-mer frequency, TF over GST control)"
